Activity calls are given as the source filed them. Unless noted, the rule behind the calls is not given here.
Legend:
[1] = compounds binding Alexa647 anti-His antibody – biochemical, small-molecule microarray, 635 nm fluorescence, artefact control for SMM control protein annotation, primary screen (AID 1128); conditions: higher = more signal;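 note: score merges feature fluorescence with signal-to-noise for each printed compound spot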
[2] = tested on: Human papillomavirus type 1a E7 protein (residues 1-88); assay: HPV1a E7 small-molecule binders, primary screen, biochemical, small-molecule microarray, residues 1-88, 635 nm (AID 1129); conditions: small-molecule microarray binding, fluorescence 635 nm; higher = more signal
[3] = target: Focal adhesion kinase 1 (Homo sapiens) (UniProt Q05397); assay: PTK2 protein binding on printed compound slides – biochemical, small-molecule microarray, 635/667 nm fluorescence, BSA, DTT, primary screen (AID 1130); conditions: 635 nm fluorescence, higher = more signal;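 note: composite of spot emission at 667 nm and signal to noise over triplicate slides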
Focal adhesion kinase 1 (Homo sapiens), sequence (Q05397 whole entry, looked up): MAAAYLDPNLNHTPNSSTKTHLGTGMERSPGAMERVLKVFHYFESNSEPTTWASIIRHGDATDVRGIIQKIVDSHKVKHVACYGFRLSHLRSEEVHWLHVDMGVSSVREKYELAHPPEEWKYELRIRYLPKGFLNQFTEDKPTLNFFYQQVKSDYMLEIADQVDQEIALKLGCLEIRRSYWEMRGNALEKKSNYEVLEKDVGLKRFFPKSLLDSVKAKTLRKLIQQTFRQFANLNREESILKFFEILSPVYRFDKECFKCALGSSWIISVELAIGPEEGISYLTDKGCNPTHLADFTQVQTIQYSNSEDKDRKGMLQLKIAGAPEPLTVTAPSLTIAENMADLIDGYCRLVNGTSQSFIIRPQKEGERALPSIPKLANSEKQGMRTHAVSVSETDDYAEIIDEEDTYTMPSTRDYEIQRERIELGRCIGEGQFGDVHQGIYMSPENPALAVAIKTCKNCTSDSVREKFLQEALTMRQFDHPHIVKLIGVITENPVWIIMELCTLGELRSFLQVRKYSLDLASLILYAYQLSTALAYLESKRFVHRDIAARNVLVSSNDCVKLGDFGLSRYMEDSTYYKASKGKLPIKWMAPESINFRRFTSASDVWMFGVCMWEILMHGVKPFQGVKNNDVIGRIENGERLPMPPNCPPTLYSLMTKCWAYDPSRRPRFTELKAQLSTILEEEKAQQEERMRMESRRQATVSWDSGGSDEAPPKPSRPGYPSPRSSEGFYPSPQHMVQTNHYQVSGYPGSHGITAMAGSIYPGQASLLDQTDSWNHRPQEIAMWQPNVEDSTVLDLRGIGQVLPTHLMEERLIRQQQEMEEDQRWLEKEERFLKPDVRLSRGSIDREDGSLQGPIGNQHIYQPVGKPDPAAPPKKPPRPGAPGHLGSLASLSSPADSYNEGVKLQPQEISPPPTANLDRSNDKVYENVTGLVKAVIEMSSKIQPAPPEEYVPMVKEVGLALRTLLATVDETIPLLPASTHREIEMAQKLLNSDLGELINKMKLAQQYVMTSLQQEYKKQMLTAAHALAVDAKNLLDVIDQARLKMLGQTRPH

[4] = tested on: Fibrinogen (Alexa647-labelled); assay: Alexa647-fibrinogen binding to printed small molecules – biochemical, small-molecule microarray, 635/667 nm fluorescence, artefact control for SMM control-protein annotation, profiling panel (AID 1131); conditions: fibrinogen-A647 binding fluorescence, higher = more signal;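 note: z-score merges 667 nm fluorescence with per-spot signal-to-noise over triplicate slides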
[5] = target: Follistatin (Homo sapiens) (UniProt P19883); assay: FST protein binding to printed compounds – biochemical, small-molecule microarray, 635/667 nm fluorescence, primary screen (AID 1132); conditions: 635 nm fluorescence, higher = more signal
Follistatin (Homo sapiens), sequence (P19883 whole entry, looked up): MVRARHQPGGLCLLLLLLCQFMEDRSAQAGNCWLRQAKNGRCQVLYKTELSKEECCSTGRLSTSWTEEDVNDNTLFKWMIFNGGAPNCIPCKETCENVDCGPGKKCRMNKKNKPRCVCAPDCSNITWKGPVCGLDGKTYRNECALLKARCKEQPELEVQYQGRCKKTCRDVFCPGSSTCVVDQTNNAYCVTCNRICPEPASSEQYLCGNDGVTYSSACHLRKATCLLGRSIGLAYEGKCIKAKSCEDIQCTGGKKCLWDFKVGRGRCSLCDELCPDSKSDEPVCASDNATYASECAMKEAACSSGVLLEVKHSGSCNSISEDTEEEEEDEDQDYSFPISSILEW

[6] = target: Fibroblast growth factor 2 (Homo sapiens) (UniProt P09038); assay: basic fibroblast growth factor binding to printed compounds – biochemical, small-molecule microarray, 635/667 nm fluorescence, primary screen (AID 1133); conditions: FGF2, fluorescence 635/667, higher = more signal
Fibroblast growth factor 2 (Homo sapiens), sequence (P09038 whole entry, looked up): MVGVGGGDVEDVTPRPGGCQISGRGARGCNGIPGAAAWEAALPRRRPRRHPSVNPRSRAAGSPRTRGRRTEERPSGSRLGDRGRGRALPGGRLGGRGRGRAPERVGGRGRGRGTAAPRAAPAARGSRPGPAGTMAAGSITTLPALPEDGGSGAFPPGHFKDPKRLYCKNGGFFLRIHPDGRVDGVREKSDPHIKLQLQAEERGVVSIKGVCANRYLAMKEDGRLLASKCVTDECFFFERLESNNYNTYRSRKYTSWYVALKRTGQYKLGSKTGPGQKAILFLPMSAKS

[7] = JC-1 mitochondrial potential readout, lung cancer cells – cell-based, A549, JC-1 fluorescence, basal, 24 h, 100 nL, profiling panel (AID 1138); conditions: higher = more signal;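 note: A549 lung adenocarcinoma cells under basal conditions with no added stimulus; test concentration not given here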
Lefty1 = Lefty1 protein binding to printed compounds – biochemical, small-molecule microarray, 635/667 nm fluorescence, primary screen (AID 1139); conditions: fluorescence 635/667, higher = more signal
[8] = tested on: wheat germ agglutinin (Triticum aestivum), Alexa647-labelled; assay: Alexa647-WGA lectin binding to printed small molecules – biochemical, small-molecule microarray, 635/667 nm fluorescence, artefact control for SMM control-protein annotation, profiling panel (AID 1140); conditions: WGA-A647 binding, 635 nm fluorescence, higher = more signal;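 note: score merges 667 nm feature emission with signal to noise over triplicate slides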
[9] = target: Luciferin 4-monooxygenase (Photinus pyralis) (UniProt P08659); assay: inhibition of purified Photinus pyralis luciferase – biochemical, luminescence, purified enzyme, 2006 set, primary screen (AID 1141); conditions: purified firefly luciferase, SteadyGlo luminescence, 30 min; higher = more signal, called active from +8 up or from −8 down;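 note: cell-free assay with purified firefly luciferase at 100 ng per well in PBS; test concentration not given here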
Luciferin 4-monooxygenase (Photinus pyralis), sequence (P08659 whole entry, looked up): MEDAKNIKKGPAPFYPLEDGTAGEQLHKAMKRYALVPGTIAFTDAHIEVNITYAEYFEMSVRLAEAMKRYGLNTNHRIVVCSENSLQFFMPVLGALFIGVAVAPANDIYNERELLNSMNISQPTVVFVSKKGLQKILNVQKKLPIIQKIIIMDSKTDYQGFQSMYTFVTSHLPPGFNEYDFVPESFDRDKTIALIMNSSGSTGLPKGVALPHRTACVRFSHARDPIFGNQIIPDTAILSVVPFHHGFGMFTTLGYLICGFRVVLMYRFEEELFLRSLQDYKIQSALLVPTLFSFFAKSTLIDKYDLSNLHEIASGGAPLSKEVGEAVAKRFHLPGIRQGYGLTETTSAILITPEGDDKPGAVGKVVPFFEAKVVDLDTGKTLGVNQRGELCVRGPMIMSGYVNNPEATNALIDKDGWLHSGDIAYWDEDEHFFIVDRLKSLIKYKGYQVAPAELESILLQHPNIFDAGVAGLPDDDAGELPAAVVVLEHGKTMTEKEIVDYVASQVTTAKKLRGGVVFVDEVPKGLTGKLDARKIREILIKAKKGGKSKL

[10] = tested on: Wnt5a (protein binding on small-molecule microarray); assay: small molecules binding Wnt5a protein – biophysical, small-molecule microarray, 635/667 nm fluorescence, primary screen (AID 1142); conditions: 635 nm fluorescence, higher = more signal;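 note: fluorescence read at 667 nm with signal to noise per printed feature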
[11] = ATP-based viability of Huh7 replicon cells – cell-based, CellTiter-Glo luminescence, basal, 48 h, cytotoxicity control for HCV replication inhibitor project, primary screen (AID 1143); conditions: higher = more signal, called active from +8 up or from −8 down;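 note: Huh7 hepatoma cells carrying a hepatitis C replication reporter with no stimulus; test concentration not given here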
[12] = Pseudomonas biofilm growth suppression – PAO1 strain, BacTiter-Glo luminescence, LB-PBS, primary screen (AID 1144); conditions: P. aeruginosa PAO1 biofilm, 12 h, higher = more signal
[13] = basal CRE-LacZ reporter activity in PC12 – cell-based, unstimulated, primary screen (AID 1145); conditions: no forskolin, luminescence, 4.5 h, higher = more signal, called active from +8 up or from −8 down
[14] = forskolin-driven CRE-LacZ activity in PC12 – cell-based, CRE-LacZ reporter, forskolin-stimulated, primary screen (AID 1146); conditions: luminescence, 4.5 h, higher = more signal, called active from +8 up or from −8 down;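 note: PC12 cells with 6xCRE LacZ reporter stimulated by forskolin 10 µM; beta-galactosidase reporter signal reflecting CREB driven transcription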
[15] = target: Streptavidin (Streptomyces avidinii) (UniProt P22629); assay: compounds binding control protein streptavidin – biophysical, small-molecule microarray, 635/667 nm fluorescence, artefact control for SMM compound annotation, primary screen (AID 1147); conditions: higher = more signal;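 note: signal reflects streptavidin binding to arrayed compounds as a control protein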
Streptavidin (Streptomyces avidinii), sequence (P22629 whole entry, looked up): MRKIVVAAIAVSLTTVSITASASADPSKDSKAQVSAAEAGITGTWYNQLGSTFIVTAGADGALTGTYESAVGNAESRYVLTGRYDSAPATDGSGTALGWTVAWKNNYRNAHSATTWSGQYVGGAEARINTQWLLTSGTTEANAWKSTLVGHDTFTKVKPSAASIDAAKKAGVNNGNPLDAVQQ

[16] = probe aInhba binding on compound microarray – biochemical, small-molecule microarray, 635/667 nm fluorescence, primary screen (AID 1148); conditions: higher = more signal;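 note: score merges 667nm spot fluorescence with signal-to-noise for antibody binding to printed compounds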
Torsin-1A (Homo sapiens) [17] = target: Torsin-1A (Homo sapiens) (UniProt O14656); assay: TOR1A wild-type binding on microarray – cell lysate, small-molecule microarray, lysate, 635/667 nm, primary screen (AID 1149); conditions: COS7 hTOR1A-WT lysate, 635 nm fluorescence, higher = more signal
Torsin-1A (Homo sapiens), sequence (O14656 whole entry, looked up): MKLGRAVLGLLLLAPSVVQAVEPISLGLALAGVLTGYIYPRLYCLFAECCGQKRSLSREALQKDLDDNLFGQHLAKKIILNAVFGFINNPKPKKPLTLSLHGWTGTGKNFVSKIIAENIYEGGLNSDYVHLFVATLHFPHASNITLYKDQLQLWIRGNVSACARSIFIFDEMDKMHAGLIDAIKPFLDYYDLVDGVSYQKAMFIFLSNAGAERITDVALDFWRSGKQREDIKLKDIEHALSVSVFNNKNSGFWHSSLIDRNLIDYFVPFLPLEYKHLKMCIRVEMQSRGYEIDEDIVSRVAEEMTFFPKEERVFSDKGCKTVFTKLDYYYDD

Torsin-1A (Homo sapiens) [18] = target: Torsin-1A (Homo sapiens) (UniProt O14656); assay: torsin A mutant lysate binding on microarrays – cell lysate, small-molecule microarray, COS7 lysate, 635/667 nm fluorescence, primary screen (AID 1150); conditions: COS7 hTOR1A mutant lysate, 635 nm fluorescence, higher = more signal;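 note: score pools 667 nm emission and signal to noise measuring lysate protein binding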
[19] = tested on: Sonic hedgehog protein (Shh); assay: Sonic hedgehog microarray binding compounds – biochemical, small-molecule microarray, 635/667 nm fluorescence, primary screen (AID 1151); conditions: 635 nm fluorescence, higher = more signal;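 note: Shh protein binding to compounds spotted on small-molecule microarray slides; score combines spot fluorescence intensity with signal-to-noise across triplicate slides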

SMILES	composite z-score [1]	composite z-score [2]	composite z-score [3]	composite z-score [4]	composite z-score [5]	composite z-score [6]	z-score [7]	composite z-score (Lefty1)	composite z-score [8]	z-score [9]	composite z-score [10]	z-score [11]	z-score [12]	z-score [13]	z-score [14]	composite z-score [15]	composite z-score [16]	composite z-score (Torsin-1A (Homo sapiens) [17])	composite z-score (Torsin-1A (Homo sapiens) [18])	composite z-score [19]
O=C(N1CCCCC1)[C@@]1(CCS(=O)(=O)c2ccccc2)COC(c2ccc(OCCCO)cc2)=N1	2.55	1.22	0.298	0.839	1.4	1.52	0.32	0.126	0.848	-0.0825 (inactive)	1.17	-2.3 (inactive)	0.514 (inactive)	0.62 (inactive)	-0.334 (inactive)	1.31	0.421	1.19	0.496	0.447
CN(C)C(=O)[C@@]1(CCS(=O)(=O)c2ccccc2)N=C(c2ccc(OCCCO)cc2)O[C@H]1c1ccccc1	2.36	1.23	0.365	0.983	1.02	-0.663	0.635	-0.502	1.18	-0.525 (inactive)	0.543	-3.07 (inactive)	1.02 (inactive)	0.652 (inactive)	-0.481 (inactive)	0.926	0.0155	1.05	0.548	-1.01
C=CCNC(=O)[C@H]1[C@@H]2C(=O)O[C@@H](c3ccccc3)[C@@H](c3ccccc3)N2[C@@H](c2ccc(O)cc2)[C@]12C(=O)Nc1ccc(C#CC3(O)CCCCCC3)cc12	2.76	0.277	0.201	0.481	1.16	0.267	-1.22	-0.15	0.0932	0.452 (inactive)	-0.0118	-1.11 (inactive)	-1.06 (inactive)	-0.0246 (inactive)	-0.301 (inactive)	0.163	0.0899	0.935	1.89	1.13
COCCOC(=O)N1C(=O)[C@@]2(c3cc(C#Cc4ccc(OC)cc4)ccc31)[C@H](C(=O)Nc1nc3ccccc3s1)[C@H]1C(=O)O[C@H](c3ccccc3)[C@H](c3ccccc3)N1[C@@H]2c1ccc(OCCO)cc1	1.14	1.12	0.168	0.809	1.17	1.28	-2.19	0.87	0.494	-3.71 (inactive)	0.755	-1.12 (inactive)	0.133 (inactive)	0.757 (inactive)	0.442 (inactive)	1.12	0.246	-0.129	0.337	1.84
[N-]=[N+]=NCc1ccccc1C[C@@]1(C(=O)N2CCCCC2)N=C(c2ccc(OCCCO)cc2)O[C@@H]1c1ccccc1	0.686	1.12	0.214	0.519	0.24	0.201	0.144	-0.693	0.636	-0.362 (inactive)	0.462	-4.99 (inactive)	0.914 (inactive)	-0.552 (inactive)	0.886 (inactive)	0.325	0.159	-0.0373	0.601	-0.762
CC(C)C(=C=CC[C@H](O)c1cccc(OCCO)c1)C[C@H](O)c1cc(Cl)cc(Cl)c1O	-0.397	0.637	0.295	0.713	1.31	0.484	0.487	1.3	0.628	-0.316 (inactive)	0.255	-0.254 (inactive)	-1.02 (inactive)	5.53 (inactive)	0.813 (inactive)	0.092	-0.116	0.605	-0.356	1.95
CCCCO[C@H]1C[C@H]2C(I)=C[C@@H]1C(=O)[C@]21CO1	1.74	-0.522	0.047	-0.886	0.145	0.129	0.258	0.351	-0.164	0.274 (inactive)	-0.0784	-0.232 (inactive)	0.0666 (inactive)	0.496 (inactive)	0.672 (inactive)	-0.258	-0.161	-0.336	-0.145	0.816
CC(C)[Si](C#CCCCC#N)(O[C@H](c1ccccc1)c1cn([C@H](CO)Cc2ccccc2)nn1)C(C)C	-0.135	1.12	0.26	0.975	1.14	0.812	0.162	0.385	0.231	-0.175 (inactive)	-0.187	-0.248 (inactive)	-0.747 (inactive)	-0.463 (inactive)	1.01 (inactive)	1.18	-0.108	0.531	0.477	0.774
CC(C)[Si](C#C[Si](C(C)C)(C(C)C)C(C)C)(O[C@H](C)c1cn([C@H](CO)Cc2ccccc2)nn1)C(C)C	0.0517	0.209	0.21	0.259	-0.093	0.288	0.476	0.412	0.141	-1.03 (inactive)	-0.0305	-0.43 (inactive)	-1.52 (inactive)	-0.463 (inactive)	-0.531 (inactive)	0.291	-0.234	0.238	0.144	0.341

Reference: PubChem BioAssay
